TGFb inhibitor = inhibitors of TGF-b signaling. 1.2% of 410,000 active. HepG2 CAGA-GFP TGF-b/SMAD3 reporter, GFP fluorescence, 18 h; TGF-beta stimulated, 500 pg/mL final. Potency, µM (top dose mostly 46.1 µM), without a hit: at the top dose activity, negative = inhibition, actives largely listed as inhibitors; also: % is scaled to controls: 0 for no effect and ±100 for the full control effect; nearly all actives have a fitted effect of over 65% in size
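HEPG2 CAGA-GFP, 1000 cells/well; 2 h settle, 37 C; cpd via pin tool; TGF-b 500 pg/mL final; 18 h, 37 C; GFP imaging ex488/em500-530; %Activity normalised to -TGF-b and +DMSO controls; CRC fit, curve class.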
ATXN viability = cell viability loss in ATXN counter-screen; S2 cells (HEK-293 line with an ATXN2-luciferase reporter) viability, CellTiter-Fluor protease fluorescence, 24 h; Potency, µM (series often up to 56.7 µM), most hits filed as cytotoxic; 0.49% of 400,000 active; AID 651635; also: nearly all actives have a fitted effect of over 40% in size
ATXN2 expr inh = reduces ATXN2 reporter expression in HEK-293 cells; 0.72% of 360,000 active; HEK-293 ATXN2-luciferase reporter, luminescence, 24 h; AID 1745845; Potency, µM (doses to about 57 µM), for the others: at the top dose activity change, negative = inhibition, most hits filed as inhibitors; also: % is scaled to controls: 0 for no effect and ±100 for the full control effect; nearly all actives have a fitted effect of over 55% in size
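ATXN2-luciferase reporter cells (luciferase flanked by upstream and downstream ATXN2 gene portions) were treated 24 h at 37 °C with compounds at up to 57 uM. SteadyGlo luminescence gave expression; GF-AFC fluorescence gave viability.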
A549 viability = A549 cytotoxicity, counter-screen for Nrf2 inhibitors; A549 ARE-Fluc cells, CellTiter-Fluor viability, 18-24 h; Potency, µM (doses to about 46 µM), for inactives: top-dose activity change, negative = cytotoxicity, hits mostly inhibitors; 0.16% of 390,000 active; also: % is scaled to controls: 0 for no effect and ±100 for the full control effect
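A549 ARE_Fluc cells in 5% FBS OPTI-MEM were exposed to compounds in concentration-response for 18-24 h at 37 deg C. Viability was read by CellTiter-Fluor fluorescence (Ex 405/Em 525) after 30 min, before the luciferase read.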
HepG2 tox = kills HepG2 cells in TGF-b inhibitor counter-screen | HepG2 CAGA-GFP viability, ATP luminescence, 18 h | Potency, µM (top dose mostly 46.1 µM), without a hit: at the highest dose activity change, negative = cytotoxicity, usual class: cytotoxic | 0.76% of 410,000 active | AID 588856
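CellTiter-Glo luminescence gave cytotoxicity after 18 hours at 37 degrees C. The cells were HepG2 CAGA-GFP in 1% FBS DMEM, stimulated with 500 pg/mL TGF-beta after compound addition. %Activity was normalised to no-cell wells (complete cell-killing) and DMSO (no toxicity), and curves were fitted and classified.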
Nrf2 block = Nrf2 pathway inhibition; A549 ARE-Fluc reporter, luciferase luminescence, 18-24 h; Potency, µM (doses to about 46 µM), inactives show at the highest dose activity change, negative = inhibition, usual class: inhibitors; 2.1% of 360,000 active; AID 504444; also: % is scaled to controls: 0 for no effect and ±100 for the full control effect; nearly all actives have a fitted effect of over 60% in size
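Cells were seeded and rested 2 h, then exposed to compounds for 18-24 h. CellTiter-Fluor was read first as a viability measure. BugLite was added 15 min before the final luminescent read of ARE-luciferase activity in A549 cells.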
Numbers without * were called inactive; i = inactive; ? = inconclusive; · = no result given; ! = not confirmed by another sample. The list is not random: actives were taken first. Their share in the collection is about 3.8%. Calls follow the shape of the dose curve; as a rule, active = well fitted curve in the direction sought with a large enough effect; inconclusive = small, poorly fitted or top-dose-only effect, or another doubt; inactive = no such curve, though single readings can be large; an effect the other way counts as inactive or inconclusive. Potency is read from the fitted curve at half-maximal effect.

SMILES | TGFb inhibitor | ATXN viability | ATXN2 expr inh | A549 viability | HepG2 tox | Nrf2 block
COC1=CC(=O)C=C(OC)C1=O | ? | ? | 5.6µM* | -14% | -118% | ?
Cc1ccc(NS(=O)(=O)c2ccc3c(c2)CCC(C)(C)O3)cc1C | · | · | · | 2% | · | 23µM*
Cc1ccc(NC(=O)CSc2n[nH]c(-c3ccc(F)cc3)n2)cc1F | 11µM* | · | · | -8% | -42% | ·
COC(=O)[C@]1(Cc2ccccc2)N[C@H](CN(C)S(=O)(=O)c2ccc(-c3ccccc3)cc2)[C@@H]2C(=O)N(C)C(=O)[C@@H]21 | 7% | i | -8% | -2% | -31% | ?
CCN1C(=O)S/C(=C/c2ccsc2)C1=O | -1% | i | 12% | -6% | -13% | 2%
O=S1(=O)N=C(Oc2ccc(Br)cc2)c2ccccc21 | · | · | · | -2% | · | 9%
CC1Cc2ccccc2N1C(=O)COC(=O)c1ccc(Br)o1 (centres undefined) | -3% | i | 11% | 0% | -5% | -15%
CCN(CC)S(=O)(=O)c1ccc2c(c1)c(=O)c(C(=O)NCc1ccccc1)cn2C | -75% | i | -17% | -1% | -22% | -3%
CC(/C=N/NC(=O)c1nnn(-c2nonc2N)c1C(C)C)=C\c1ccccc1 | 16µM* | ? | · | 0% | -38% | ?
N#Cc1sc2nc(N3CCCCC3)c3c(c2c1N)CCCC3 | 11µM* | i | -22% | 3% | -100% | -2%
O=C(NC1CCCCCC1)c1ccc([N+](=O)[O-])s1 | ? | i | -4% | -4% | -3% | 2.1µM*
Cc1nnc(NCc2ccccc2)c2c1nnn2Cc1ccccc1Cl | 0% | i | 12% | -6% | 2% | -12%
Cc1ccc(NC(=O)CCSc2nc(-c3ccco3)cc(C(F)(F)F)n2)cc1F | -1% | i | 6% | -3% | 0% | 10µM*
O=C1NC(=O)C2(CCCc3c([N+](=O)[O-])cccc32)N1 (centres undefined) | 4% | i | · | · | -25% | ·
Nc1nc(OCC2CCCCC2)c2[nH]cnc2n1 | -7% | i | 14% | ? | -25% | 18µM*
C=CCn1c(SC(C)C(N)=O)nc2sc(CC)cc2c1=O (centres undefined) | -1% | i | 2% | -2% | -13% | 4%
Cc1ccccc1NC(=O)Nc1nc(C(N)C2CCCCC2)cs1 (centres undefined) | ? | i | ? | · | -53% | ·
CC(C)C[C@@H](COCc1cccc(Cl)c1)N1CCN(C(=O)c2cccc(C(F)(F)F)c2)CCC1=O | · | ? | -39% | · | · | ·
CN(C)CC/C=C1/c2ccc(F)cc2Sc2ccc(Cl)cc21 | ? | ? | ? | 4% | 16µM* | 13%
Cc1cc(C)c2sc(N(CCCN(C)C)C(=O)c3ccc(S(=O)(=O)N4CCCc5ccccc54)cc3)nc2c1 | ? | 28µM* | ? | -13% | -122% | 12%
COc1ccc(CCNC(=O)c2cc3c(s2)-c2ccccc2OC3)cc1OC | -21% | i | ? | 2% | -31% | 23µM*
CCN1CCN(c2ccc(NC(=O)c3ccc(Br)o3)cc2)CC1 | 5% | i | -5% | 2% | -13% | 5%
CS(=O)(=O)NCCCNc1ccc(C(F)(F)F)cc1[N+](=O)[O-] | -6% | i | 6% | -17% | 7% | 14%
Cc1ccc2c(Br)cc(Br)c(O)c2n1 | · | ? | 6.3µM* | · | · | ·
CN1CCN(NC(=O)CSc2ccc(Cl)cc2Cl)CC1 | 5% | i | 2% | 2% | 6% | 0%
SMILES | TGFb inhibitor | ATXN viability | ATXN2 expr inh | A549 viability | HepG2 tox | Nrf2 block
CC1CCN(c2ccc(C(=O)Nc3ccc4c(c3)OCO4)cc2[N+](=O)[O-])CC1 | -12% | i | -13% | -8% | 7% | 9.2µM*
CCS(=O)(=O)N1CCCc2cc(C(=O)Nc3cc([N+](=O)[O-])ccc3C)ccc21 | -9% | ? | ? | 12% | -13% | ?
CCCCCCCCCCCCCCCC[n+]1cccc(C(=O)N(CC)CC)c1 | ? | 32µM* | 32µM*! | 16% | 13µM*! | ?
O=C1c2ccc(Oc3cccc([N+](=O)[O-])c3)cc2C(=O)N1c1ccccn1 | 7% | i | · | -2% | 2% | ?
COc1ccc(NC2=NC(=S)N(c3ccccc3C)C23CCCCC3)cc1 | 13% | i | -11% | -2% | 4% | -6%
COC(C/C=C/C(=O)[C@H](C)OCc1ccccc1)OC | ? | · | ? | -1% | -86% | 3%
COc1ccc2cc3cc(C(=O)NCc4ccco4)oc3nc2c1 | -18% | i | -11% | -25% | -18% | 5.2µM*
CC(C)(C)OC(=O)N1CCc2onc(-c3ccc(N)cc3)c2C1=O | 7% | i | 3% | · | -2% | ·
CNc1snc(C)c1C(=O)OCC(=O)c1ccc(OC)c(F)c1 | -7% | i | -27% | -4% | -16% | 11%
O=c1[nH]c(=O)n2c(c1-c1ccccc1)OC(CBr)C2 (centres undefined) | 11% | i | · | · | -2% | ·
COC(C(=O)C(O)C(C)O)C1Cc2cc3cc(OC4CC(OC5CC(O)C(O)C(C)O5)C(O)C(C)O4)c(C)c(O)c3c(O)c2C(=O)C1OC1CC(OC2CC(OC3CC(C)(O)C(O)C(C)O3)C(O)C(C)O2)C(O)C(C)O1 (centres undefined) | 0.63µM* | · | · | · | 23% | ·
CCC(C)NC(=O)C1CCC(CNS(=O)(=O)c2ccc3c(c2)N(C(C)=O)CCO3)CC1 (centres undefined) | -2% | i | -10% | -7% | -12% | 15%
COc1ccccc1-c1nnc2sc(-c3ccc(N(C)C)cc3)nn12 | ? | ? | -17% | ? | -20% | ?
COCCNC(=S)N/N=C(\C)c1ccc(Cl)c(Cl)c1 | 8.9µM* | i | 15% | 0% | -58% | -1%
O=C(Cn1nc(C(F)(F)F)c2c1CCCC2)Nc1ccc(Br)cc1 | -10% | · | · | 6% | -43% | ·
